About 83,000 compounds went through this panel and 20% of them were active in at least one assay; those are over-represented in the sample as a whole.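 Each cell line was grown in a 96-well plate and treated with one concentration of compound for 48 hours. Values below 10 were considered active.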 A number with no mark means an inactive call. The source made the active and inactive calls.

The assay deals with TK-10 renal. As to the kind of experiment: NCI-60 one-dose screen, 48 h (100 = growth as untreated, 0 = no growth, -100 = all killed). The note with it: 10 µM unless noted.
For `COc1cnc2c(c1)C(=O)c1c-2n(CCCN2CCNCC2)c(=O)c2cc(Cl)ccc12`, the growth is 47.5%.
For `c1coc(CNc2c3ccccc3nc3ccccc23)c1`, the growth is 88.4%.
Consider `Cn1cnc([N+](=O)[O-])c1S(=O)(=O)Oc1ccccc1`, for which the growth was 101%.
On to `O=c1c2cc(Br)cc(Br)c2nc(-c2ccc(Cl)cc2)n1/N=C\c1ccccc1F`, for which the growth is 33.1%.
Regarding `CC1=CC(=O)OC1C/C=C(\C)CCC1[C@@]2(C)CCC[C@@](C)(C(=O)O)C2CC[C@@]1(C)O` (stereo partly drawn), the growth was 53.6%.
Take `Cn1cnc([N+](=O)[O-])c1S(=O)(=O)Oc1cccc2ccccc12`: the growth was 96.3%.
Turning to `COc1ccccc1CNCCCN1C(=O)c2ccc3c4c(ccc(c24)C1=O)C(=O)N(CCCOCCCCOCCCN)C3=O`, the growth was 28.6%.
Take `COc1cc(NCC(O)CN(CC(C)C)CC(C)C)c2ncccc2c1` (stereo not drawn): the growth was 113%.
Consider `CC(C)(CCc1ccccn1)C(=O)CCCc1ccccn1`, for which the growth is 97%.
As to `COc1cccc(-c2nc3sccn3c2-c2ccnc(NCCN3CCCN(C)S3(=O)=O)n2)c1`, the growth is 120%.
`Cc1ccc(NC(=O)c2sc3nc4c(cc3c2N)C(=O)CCC4)cc1Cl`: the growth was 96.5%.
For the molecule `COc1ccc(NC(=O)c2sc3c(=O)[nH]c(C(F)(F)F)nc3c2C)cc1`, the growth is 104%.
On to `CCC1=CC2CN(C1)Cc1c([nH]c3ccccc13)[C@@](C(=O)OC)(c1cc3c(cc1OC)N(C)[C@H]1[C@@](O)(C(=O)OC)[C@H](OC(C)=O)[C@]4(CC)C=CCN5CC[C@]31[C@@H]54)C2` (stereo partly drawn), for which the growth is 41.2%.
Regarding `CN1C2CCC1/C(=C\c1ccc(Cl)cc1)C(=O)/C2=C/c1ccc(Cl)cc1`, the growth is 79%.
Consider `CC(C)[C@@]12C[C@@H](OC(=O)[C@H]3CO3)[C@@](C)(O1)[C@@H]1CC[C@@H](C)[C@H]1[C@@H]2OC(=O)/C=C/c1ccccc1`, for which the growth is 103%.
As to `OCCN(CCO)c1ccc2ccccc2c1`, the growth was 97.6%.
For `O=C(NCCN1CCCC1)n1cc(-c2ccncc2)c(-c2cc(O)cc(Cl)c2)n1`, the growth was 78.6%.
To `CC1=C(/C=C/C(C)=C/C=C(C(=O)O)\C(C)=C\C(=O)O)C(C)(C)CCC1` belongs 98%; to `O=C1/C=C/[C@@H](O)[C@@H]2C[C@@H](O)C[C@H]2/C=C/CCC[C@H]([C@@H](O)CO)O1`, 121%; to `O=C1C(Cl)=C(Nc2cccc3ccccc23)C(=O)c2ccccc21`, 95.4%.
With `Cc1ccc2c(C)c3c(ccc4ccccc43)c[n+]2c1`, the growth was 111%.
As to `Nc1c(C(=O)C[C@@H](N)CO)ccc2c1C(=O)CCO2`, the growth was 71.4%.
To `COc1ccc2c(c1)sc1nc(-c3ccccc3)c(-c3cccc4ccccc34)n12` belongs 37.9%; to `CCOc1cc(/C=N\NC(=O)C[N+](C)(C)C)ccc1O`, 105%.
For the molecule `C=C1C(=O)O[C@H]2[C@H]1CC/C(COC(=O)NCc1cn(C)c3ccccc13)=C\CC[C@@]1(C)O[C@@H]21`, the growth is -47.8% (active).
For the molecule `CCCCCCCC/C=C/CCCCCCCC1=NC(C)(C)CN1C(C)C`, the growth was -14.8% (active).
For `Clc1ccc(-c2nc(-c3cccs3)no2)cc1`, the growth was 74.6%.
With `C=CCOC(=O)C1=C(C)NC2=C(C(=O)CC(C)(C)C2)C1c1ccc(OC)cc1` (stereo not drawn), the growth is 114%.
Consider `COc1ccc(/C=C(\C#N)c2cc(OC)c(OC)c(OC)c2)cc1`, for which the growth is 74.1%.
Consider `CCOC(=O)C#Cc1c(C(=O)OCC)nnn1[C@@H]1O[C@H](COC(C)=O)[C@@H](OC(C)=O)[C@H]1OC(C)=O`, for which the growth is 62.3%.
Turning to `CCOC(=O)c1ccc(NC(=O)CSC(N)=O)cc1`, the growth is 113%.
In the case of `COc1cc(-c2nc(-c3ccc(-c4nc5ccc(F)cc5[nH]4)cc3)no2)cc(OC)c1OC`, the growth was 93%.
To `Nc1ccc(C2=NNC(=O)Cc3cc4c(cc32)OCCO4)cc1Cl` belongs 72.3%.
For the molecule `COc1cc(/C=C2\CN(C(=O)OC(C)(C)C)C/C(=C\c3ccc(O)c(OC)c3)C2=O)ccc1O`, the growth was 105%.
With `CCN1C(=O)N(CC)C2C1N=C(SC)N2/N=C/C=C/c1ccccc1OC` (stereo not drawn), the growth is 46.8%.
To `N#CCCn1cnc2c(N)ncnc21` belongs 114%.
Consider `COc1ccc(C2c3cccn3-c3ccccc3N2C(C)=O)cc1` (stereo not drawn), for which the growth was 103%.
With `COc1ccccc1/C=C/C(=O)CCC(=O)O`, the growth is 110%.

The values are drawn from PubChem BioAssay (NCI).
